The results in this text go back to PubChem BioAssay (NCATS).

Test [1] can be described thus: Cell Viability - MRC5 (AID 434; calls by dose curve;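 also: potency is read from the fitted curve at half-maximal effect; potency reflects cytotoxicity seen as loss of intracellular ATP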). The following applies: MRC5 lung fibroblast viability, qHTS. The gist of the method: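 MRC5 normal human lung fibroblasts (1500/well) were treated with compounds for 40 hr at 37 °C in complete medium, and viable cells were measured as intracellular ATP by CellTiter-Glo luminescence. AC50 came from Hill fits, normalized to DMSO and 100 uM tamoxifen.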
A general note: In qHTS, concentration-response curves come from the screen itself.

Test [2] can be described thus: Cell Viability - N2a (AID 540).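 Also: cells exposed to compound for 40 h at 37 °C; plate controls were DMSO alone for no effect and tamoxifen control for full effect; nearly all actives have a fitted effect of over 45% in size.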 The note with it: N2a mouse neuroblastoma cell viability; at 92.2 µM (top of the series). The gist of the method: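 Luminescent ATP signal (CellTiter-Glo, 20 min at room temperature) served as the viability read-out after N2a cells were treated with compounds for 40 hours at 37 °C. Concentration-response data were fitted to the Hill equation for AC50.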

A short description of test [3]: Cell Viability - H-4-II-E (AID 543). Also: % is scaled to controls: 0 for no effect and ±100 for the full control effect; nearly all actives have a fitted effect of over 35% in size. The note with it: H-4-II-E rat hepatoma viability; series mostly up to 92.2 µM. In outline: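 Luminescent ATP signal (CellTiter-Glo) served as the viability read-out, with cytotoxicity seen as a concentration-dependent ATP drop. Cells were treated for 40 hours in complete medium. AC50 values derive from Hill-equation modelling.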

Test [4] is described as follows: Cellular Toxicity (caspase-3) Jurkat (AID 655).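 Also: cells exposed to compound for 16 h at 37 °C before reading.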 The note with it: Jurkat caspase-3 activation, luminescence, DMSO = 0%, tamoxifen = 100%; at 92.2 µM (top of the series). The gist of the method:
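5000 Jurkat cells/well; compound 16 hr, 37 °C; Caspase-Glo 3/7 added, 20 min RT; luminescence read. Norm: DMSO = 0%, tamoxifen 100 uM = 100%. AC50, Hill model.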

Test [5] in a line: Cell Viability - LYMP1-002 - Assay at 16 hr (AID 948).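 Also: 0% = DMSO alone and full effect = 92 µM tetraoctylammonium bromide.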 The note with it: LYMP1-002 lymphoblastoid cell viability; series mostly up to 92.2 µM. In outline: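 Seed 2500 LYMP1-002 cells per well in complete medium and hold 5 hr at 37 C. Add compound across a concentration series and incubate 16 hr at 37 C. Add CellTiter-Glo, wait 30 min at room temperature, read luminescence.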
The nature of test [6]: MultiTox-Fluor Cytotoxicity Assay - LYMP1-002 - Dead Cells (AID 960). Also: nearly all actives have a fitted effect of over 60% in size. The note with it: LYMP1-002 lymphoblastoid cells, dead-cell protease fluorescence; series mostly up to 46.1 µM. The gist of the method:
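LYMP1-002 cells 2500/well; 5 hr 37 C pre-incubation; compound 16 hr 37 C; MultiTox-Fluor reagent 60 min RT; dead-cell fluor Ex/Em 485/520. Norm. to DMSO (0%) vs 15 uM tetraoctylammonium bromide (100%); Hill AC50.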

Test [7] is described as follows: MultiTox-Fluor Cytotoxicity Assay - LYMP1-003 - Dead Cells (AID 961). Also: nearly all actives have a fitted effect of over 70% in size. The following applies: LYMP1-003 lymphoblastoid cells, dead-cell protease fluorescence; series mostly up to 92.2 µM. The gist of the method:
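LYMP1-003 lymphoblastoid, 2500 cells/well, 5 hr settle then 16 hr cpd at 37 C; MultiTox-Fluor reagent 60 min RT; Ex/Em 485/520 dead-cell signal; norm. DMSO = 0%, 15 uM tetraoctylammonium bromide = 100%; Hill AC50.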

Test [8] is described as follows: MultiTox-Fluor Cytotoxicity Assay - LYMP1-003 - Live Cells (AID 962).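 Also: cells exposed to compound for 16 hours at 37 °C; 0% = DMSO only and full loss = 92 µM tetraoctylammonium bromide; cytotoxic hits lower the live-cell protease signal.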 The following applies: LYMP1-003 lymphoblastoid cells, MultiTox-Fluor live-cell protease fluorescence; series mostly up to 92.2 µM. The gist of the method:
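qHTS, 1536-well; 2500 cells/well LYMP1-003; 5 hr 37 C settle; cpd 16 hr 37 C; MultiTox-Fluor reagent 60 min RT; live-cell protease fluor. 405/510; Hill-fit AC50; tetraoctylammonium bromide pos. ctrl.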

Test [9] is described as follows: Cell Viability - LYMP1-003 - Assay at 24 hr (AID 963).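 Also: plate controls were DMSO only for no effect and tetraoctylammonium bromide positive control for full effect.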 The note with it: LYMP1-003 lymphoblastoid cell viability; series mostly up to 92.2 µM. In outline:
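Cells seeded at 2500/well, 5 hr at 37 C; compounds added; 24 hr at 37 C; CellTiter-Glo added, 30 min room temperature; luminescence read. Decrease in ATP taken as cytotoxicity, AC50 from Hill modelling.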

A short description of test [10]: Cell Viability - LYMP2-003 (AID 965).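 Also: cells exposed to compounds for 24 h before reading; 0% = DMSO only and full effect = 92 µM tetraoctylammonium bromide; nearly all actives have a fitted effect of over 50% in size.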 The note with it: LYMP2-003 lymphoblastoid cell viability; series mostly up to 92.2 µM. The gist of the method:
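Seed 2500 lymphoblastoid cells/well; incubate 5 hr, 37 C; add compounds; incubate 24 hr, 37 C; add CellTiter-Glo, 30 min RT; read luminescence. AC50 from Hill fit.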

Test [11] concerns the target Glucocorticoid receptor (Homo sapiens) (UniProt P04150). The test is described as follows: qHTS assay for small molecule agonists of glucocorticoid receptor signaling (AID 588532; active = well fitted curve in the direction sought with a large enough effect in the signal ratio, with a control signal flat; the % refers to the signal ratio;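 also: 100% = dexamethasone at 0.1 µM and 0% = DMSO only wells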). The note with it: HeLa MMTV-bla, beta-lactamase ratio, agonist, 18 h; stronger effect = higher value; percent of dexamethasone control, DMSO zero. The gist of the method: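 MMTV-bla HeLa, beta-lactamase reporter; medium with 1% charcoal/dextran-stripped FBS; cpds up to 92 uM, 18 h, 37 C; CCF4 readout 460/530 nm; Hill fit → EC50, efficacy vs 0.1 uM dexamethasone = 100%.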

The target in test [12] is Thyroid hormone receptor beta (Homo sapiens) (UniProt P10828). The test is described as follows: qHTS assay for small molecule agonists of thyroid hormone receptor beta signaling (AID 588545; calls by dose curve;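 also: 0% = DMSO only and 100% = 10 nM T3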). The note with it: TR-UAS-bla GripTite HEK 293, beta-lactamase ratio, agonist mode, 18 h, percent of T3 response, DMSO as zero; series mostly up to 76.7 µM. In outline:
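TR-UAS-bla-GripTite HEK 293 cells in medium with 2% charcoal/dextran FBS, 0.1 mM NEAA and 1 mM sodium pyruvate were treated with titrated compounds for 18 hrs at 37 C. Beta-lactamase reporter was read with CCF4 dye (ex 405, em 460/530 nm); EC50 from Hill fits.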

The nature of test [13]: qHTS assay for small molecule antagonists of retinoid X receptor alpha signaling (AID 588546; active = well fitted inhibition curve with a large enough effect in the signal ratio, with a control signal flat, not every such curve was filed as active; the % refers to the signal ratio;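 also: cells stimulated with 9-cis-retinoic acid as agonist; % is scaled to controls: 0 for no effect and ±100 for the full control effect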). The note with it: HEK293T RXRa-UAS-bla, beta-lactamase ratio, antagonist mode; measured here: W530 green channel, cytotoxicity proxy. The gist of the method: (§1)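 Beta-lactamase reporter inhibition, read as CCF4 fluorescence ratio (ex 405, em 460/530 nm) after 2 h at RT. HEK293T UAS-bla cells, 2500/well, were stimulated with 9-cis-RA at 500 or 100 nM final alongside test compound for 18 h at 37 C.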

The target in test [14] is Retinoic acid receptor RXR-alpha (Homo sapiens) (UniProt P19793). Described as above. The note with it: HEK293T RXRa-UAS-bla, beta-lactamase ratio, antagonist mode. The gist of the method:
as §1

In test [15] the target is Thyroid hormone receptor beta (Homo sapiens) (UniProt P10828). The test is described as follows: qHTS assay for small molecule antagonists of thyroid hormone receptor beta signaling (AID 588547; active = well fitted inhibition curve with a large enough effect in the signal ratio, with a control signal flat, not every such curve was filed as active; the % refers to the signal ratio;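 also: cells stimulated with 0.4 nM T3 agonist during compound exposure; % is scaled to controls: 0 for no effect and ±100 for the full control effect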). The note with it: TR-UAS-bla HEK293, beta-lactamase ratio, antagonist mode, 18 h. The gist of the method: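 TR-UAS-bla GripTite HEK293 cells in 2% charcoal/dextran FBS medium were preincubated 4 h at 37 C, given compound (0.59 nM to 92 uM) plus 0.4 nM T3 (final) for 18 h, then CCF4 for 2 h at RT; Hill fit gave IC50.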

Test [16] can be described thus: qHTS assay for small molecule agonists of the antioxidant response element (ARE) signaling pathway (AID 651741; active = well fitted activation curve with a large enough effect in the signal ratio; the % refers to the signal ratio; also: potency is read from the fitted curve at half-maximal effect; as to activation: % of control where 0% means no effect). The following applies: HepG2 ARE-bla reporter, beta-lactamase FRET ratio, 16 h; series mostly up to 96 µM. The gist of the method:
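Compounds in DMSO are pinned onto HepG2 ARE-bla cells (2,000/well) that were preincubated 5 h; plates stay 16 h at 37 C, then beta-lactamase activity is detected with LiveBLAzer B/G substrate by fluorescence.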

Test [17] can be described thus: qHTS assay for small molecule disruptors of the mitochondrial membrane potential - 5 hr assay (AID 651755; calls by dose curve; also: % is scaled to controls: 0 for no effect and ±100 for the full control effect; nearly all actives have a fitted effect of over 40% in size). The note with it: JC-1-type ratio dye; series mostly up to 92.2 µM. The gist of the method:
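HepG2 cells, attached overnight at 37C, were exposed to compound or DMSO for 5 hr at 37C, 5% CO2. Mito-MPS dye was then added for 30 min, and fluorescence read at 490/535 nm (monomers) and 540/590 nm (aggregates).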

Test [18] in a line: qHTS assay for environmental chemicals that activate the Aryl hydrocarbon Receptor (AhR) signaling pathway (AID 651777). Also: % of control where 0% means no effect; nearly all actives have a fitted effect of over 15% in size. The note with it: 1A2-DRE human hepatoma cells, luciferase, 24 h; activation: stronger effect = higher value. In outline: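 Stable CYP1A2 promoter/DRE-luciferase human hepatoma line treated 24 hr; One-Glo luminescence, 30 min RT.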
Test [19] has as its target Peroxisome proliferator-activated receptor alpha (Homo sapiens) (UniProt Q07869). The test is described as follows: qHTS assay for small molecule agonists of the peroxisome proliferator-activated receptor alpha (PPARalpha) signaling pathway (AID 651778). Also: % of control where 0% means no effect. The note with it: PathHunter PPARalpha complementation, chemiluminescence, 6 h; stronger effect = higher value. In outline: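 Cells plated at 2,000/well and held overnight at 37 C, 5% CO2, then compound added by pin tool for 6 hr; after PathHunter detection reagent and 60 min at room temperature, chemiluminescence from enzyme complementation was read.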

Test [20] is described as follows: qHTS assay for small molecule agonists of the antioxidant response element (ARE) signaling pathway measured by Nrf2-dependant transcriptional activity (AID 720636; active = well fitted curve in the direction sought with a large enough effect in the repeat runs; an effect the other way counts as inactive or inconclusive;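 also: HepG2 cells with an ARE-driven luciferase reporter; % of control where 0% means no effect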). The note with it: ARE-luc HepG2, Nrf2 luciferase reporter, 16 h; series mostly up to 92.4 µM. The gist of the method: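 Reporter gene assay, HepG2 ARE-luc: 16 hr compound, 37 C, 5% CO2; read-out luciferase luminescence.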

Where “and” joins values, the source holds several entries; their conditions need not be identical. Equal values may be shown once. Results filed as inconclusive are left out. Calls of active or inactive are those of the source. Unless noted, calls follow the shape of the dose curve; as a rule, active = well fitted curve in the direction sought with a large enough effect; inconclusive = small, poorly fitted or top-dose-only effect, or another doubt; inactive = no such curve, though single readings can be large; an effect the other way counts as inactive or inconclusive.

Chain of Thyroid hormone receptor beta (Homo sapiens) (P10828 whole entry, looked up): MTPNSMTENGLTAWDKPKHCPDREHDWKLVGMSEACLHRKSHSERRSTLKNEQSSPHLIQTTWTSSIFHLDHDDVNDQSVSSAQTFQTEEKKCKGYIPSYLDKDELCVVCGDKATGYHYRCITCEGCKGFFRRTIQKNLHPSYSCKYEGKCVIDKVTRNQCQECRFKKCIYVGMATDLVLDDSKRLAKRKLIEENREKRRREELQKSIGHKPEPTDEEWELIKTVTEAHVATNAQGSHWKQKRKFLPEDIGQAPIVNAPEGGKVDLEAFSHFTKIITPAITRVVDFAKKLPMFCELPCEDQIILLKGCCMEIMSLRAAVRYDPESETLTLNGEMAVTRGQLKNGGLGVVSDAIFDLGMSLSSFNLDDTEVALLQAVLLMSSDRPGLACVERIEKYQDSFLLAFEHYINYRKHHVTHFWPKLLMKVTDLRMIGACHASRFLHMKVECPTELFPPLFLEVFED
Chain of Glucocorticoid receptor (Homo sapiens) (P04150 whole entry, looked up): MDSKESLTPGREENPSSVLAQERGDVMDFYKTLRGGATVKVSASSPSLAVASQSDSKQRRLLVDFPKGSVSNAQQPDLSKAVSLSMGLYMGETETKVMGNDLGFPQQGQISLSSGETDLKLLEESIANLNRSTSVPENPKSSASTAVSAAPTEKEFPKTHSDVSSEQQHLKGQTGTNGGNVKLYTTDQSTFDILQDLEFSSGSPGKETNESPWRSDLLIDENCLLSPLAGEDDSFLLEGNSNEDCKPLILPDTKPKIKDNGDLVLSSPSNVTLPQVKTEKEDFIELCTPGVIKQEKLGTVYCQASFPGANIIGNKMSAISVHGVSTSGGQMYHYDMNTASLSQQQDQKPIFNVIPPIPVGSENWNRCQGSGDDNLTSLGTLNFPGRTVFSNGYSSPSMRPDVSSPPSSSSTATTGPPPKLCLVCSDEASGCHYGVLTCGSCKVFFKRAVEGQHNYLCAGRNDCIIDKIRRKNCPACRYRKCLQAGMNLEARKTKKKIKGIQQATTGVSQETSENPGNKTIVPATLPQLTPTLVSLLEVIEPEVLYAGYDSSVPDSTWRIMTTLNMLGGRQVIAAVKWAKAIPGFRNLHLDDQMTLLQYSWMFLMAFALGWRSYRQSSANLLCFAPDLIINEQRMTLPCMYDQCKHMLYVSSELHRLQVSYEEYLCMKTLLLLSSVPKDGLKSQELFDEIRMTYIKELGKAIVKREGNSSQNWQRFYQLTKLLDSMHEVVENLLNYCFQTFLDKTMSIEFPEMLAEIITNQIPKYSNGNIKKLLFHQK
Chain of Retinoic acid receptor RXR-alpha (Homo sapiens) (P19793 whole entry, looked up): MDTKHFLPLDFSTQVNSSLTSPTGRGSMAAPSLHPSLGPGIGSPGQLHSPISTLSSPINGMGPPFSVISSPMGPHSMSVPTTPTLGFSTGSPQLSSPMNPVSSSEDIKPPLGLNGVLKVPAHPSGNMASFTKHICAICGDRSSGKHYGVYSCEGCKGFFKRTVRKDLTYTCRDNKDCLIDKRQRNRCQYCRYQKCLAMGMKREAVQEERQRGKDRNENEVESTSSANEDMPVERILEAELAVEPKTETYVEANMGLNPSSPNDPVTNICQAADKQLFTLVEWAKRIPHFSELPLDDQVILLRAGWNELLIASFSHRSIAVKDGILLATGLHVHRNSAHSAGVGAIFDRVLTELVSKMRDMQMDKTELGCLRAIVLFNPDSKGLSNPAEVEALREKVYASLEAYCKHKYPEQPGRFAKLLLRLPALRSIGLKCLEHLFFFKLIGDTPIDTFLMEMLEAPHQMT
Chain of Peroxisome proliferator-activated receptor alpha (Homo sapiens) (Q07869 whole entry, looked up): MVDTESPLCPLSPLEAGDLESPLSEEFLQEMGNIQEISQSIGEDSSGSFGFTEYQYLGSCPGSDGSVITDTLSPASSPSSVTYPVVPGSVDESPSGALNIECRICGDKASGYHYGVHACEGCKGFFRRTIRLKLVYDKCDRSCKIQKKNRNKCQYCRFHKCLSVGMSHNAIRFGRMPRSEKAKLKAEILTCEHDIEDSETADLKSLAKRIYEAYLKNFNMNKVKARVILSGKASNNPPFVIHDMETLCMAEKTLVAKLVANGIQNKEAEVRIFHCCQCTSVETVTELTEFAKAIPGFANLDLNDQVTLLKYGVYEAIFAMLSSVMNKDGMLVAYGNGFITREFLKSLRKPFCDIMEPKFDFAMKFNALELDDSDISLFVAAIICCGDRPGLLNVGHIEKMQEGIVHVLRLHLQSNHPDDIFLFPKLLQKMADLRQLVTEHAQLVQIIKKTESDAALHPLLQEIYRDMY

In the case of `ClC(Cl)=C(c1ccc(Cl)cc1)c1ccc(Cl)cc1`, the Potency in test [1] is > 92 µM (inactive); in test [16], 66.8 µM (active). Besides, in test [2], the activity change, negative = cytotoxicity is -14.6% (inactive). The Potency entry in [3], in test [5], in [6], in test [7], in test [8] and in test [9] was “inactive” each time. Moreover, the Potency result in test [10] and in [17] was “inactive” each time. The caspase-3 activation in test [4] was 0.557% (inactive) and 1.81% (inactive). Further, the activation in test [11] is 4.56% (inactive) and 6.94% (inactive) and 2.36% (inactive); in test [18] it was 0.0823% (inactive) and 0.597% (inactive) and 0.112% (inactive). For the same compound, the outcome in [12] and in [20] was inactive. Also, the max response in test [13] was -0.142% and -15.3%; in test [14], -7.07% (inactive) and 0.666% (inactive); in test [19], 21.8% (inactive) and 11.7% (inactive) and 4.05% (inactive). For the same compound, the activity change % (negative = inhibition) in [15] is 0.649% (inactive) and 24.3% (inactive) and -8.25% (inactive).
In the case of `C=CCc1ccc(OC)cc1`, the Potency in [1] is > 92 µM (inactive). Further, the activity change, negative = cytotoxicity in [2] is -8.37% (inactive). Also, the Potency result in test [3], in [5], in test [6], in test [7], in test [8] and in [9] was “inactive” each time. The Potency entry in [10] and in test [16] was “inactive” in each case. For the same compound, the caspase-3 activation in test [4] was 0.324% (inactive). Also, the max response is -1.65% in test [13], 6.28% (inactive) in [14] and 0.294% (inactive) in test [19]. Besides, in [15], the activity change % (negative = inhibition) was -7.69% (inactive). The compound was classed as inactive in test [20].
As for `COP(=S)(OC)Oc1ccc([N+](=O)[O-])cc1`, in test [1], the Potency is > 92 µM (inactive). Besides, the activity change, negative = cytotoxicity in [2] is -21.2% (inactive). For the same compound, the Potency entry in test [3], in test [5], in test [6], in test [7], in [8] and in test [9] was “inactive” each time. Also, the Potency entry in test [10], in test [16] and in [17] was “inactive” throughout. Further, the caspase-3 activation in test [4] was 4.38% (inactive). For the same compound, the outcome in test [12] and in [20] was inactive. Moreover, the max response in [13] was -15.3% and -6.14%; in test [14], -10.1% (inactive) and -10.7% (inactive); in test [19] it was -2.98% (inactive) and -2.34% (inactive). Also, in test [15], the activity change % (negative = inhibition) is -2.23% (inactive) and 4.43% (inactive). Also, the activation in test [18] was 0.87% (inactive) and 0.313% (inactive).
